Screen size: about 5,500 compounds; about 2,000 (36%) were called active. About 18% were inconclusive and are not listed. No stated cut-off is given here; in the data, active means normalized growth mostly below about 0.91 (no sharp cut-off); inconclusive means no clear call, values can overlap the other calls; inactive means mostly above about 0.92. This is one part of the list.
Experiment: chemical genetic growth profiling, strain panel (AID 1159580);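 further: tested at 20 µM; growth read once vehicle control cultures reached saturation at 30 °C; 1 = growth at the plate median or of vehicle wells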
Conditions: growth OD
[1] = S. cerevisiae deletion strains, locus YAL013W, strain DEP1, stronger effect = lower value
[2] = S. cerevisiae deletion strains, locus YAL040C, strain CLN3, stronger effect = lower value
[3] = S. cerevisiae deletion strains, locus YCL061C, strain MRC1 (second series), stronger effect = lower value
[4] = S. cerevisiae deletion strains, locus YDR150W, strain NUM1, stronger effect = lower value
[5] = S. cerevisiae deletion strains, locus YDR363W, strain ESC2, stronger effect = lower value
[6] = S. cerevisiae deletion strains, locus YER002W, strain NOP16, stronger effect = lower value
[7] = S. cerevisiae deletion strains, locus YJR075W, strain HOC1, stronger effect = lower value
[8] = S. cerevisiae deletion strains, locus YMR307W, strain GAS1, stronger effect = lower value
[9] = S. cerevisiae deletion strains, locus YNL153C, strain GIM3, stronger effect = lower value
[10] = S. cerevisiae deletion strains, locus YNL175C, strain NOP13, stronger effect = lower value
[11] = S. cerevisiae deletion strains, locus YNL197C, strain WHI3, stronger effect = lower value
[12] = S. cerevisiae deletion strains, locus YNL224C, strain SQS1, stronger effect = lower value
[13] = S. cerevisiae deletion strains, locus YOR083W, strain WHI5 (second series), stronger effect = lower value
[14] = S. cerevisiae deletion strains, locus YPL055C, strain LGE1, stronger effect = lower value
[15] = S. cerevisiae deletion strains, locus YPL241C, strain CIN2, stronger effect = lower value
[16] = S. cerevisiae deletion strains, locus YGR078C, strain PAC10, stronger effect = lower value
[17] = S. cerevisiae deletion strains, locus YNL322C, strain KRE1, stronger effect = lower value
[18] = S. cerevisiae deletion strains, locus YBR229C, strain ROT2, stronger effect = lower value
[19] = S. cerevisiae deletion strains, locus YCL061C, strain MRC1, stronger effect = lower value
[20] = S. cerevisiae deletion strains, locus YDL101C, strain DUN1, stronger effect = lower value
[21] = S. cerevisiae deletion strains, locus YDL134C, strain PPH21, stronger effect = lower value
[22] = S. cerevisiae deletion strains, locus YEL061C, strain CIN8, stronger effect = lower value
[23] = S. cerevisiae deletion strains, locus YHR030C, strain SLT2, stronger effect = lower value
[24] = S. cerevisiae deletion strains, locus YHR087W, strain rtc3, stronger effect = lower value
[25] = S. cerevisiae deletion strains, locus YJR043C, strain POL32, stronger effect = lower value
[26] = S. cerevisiae deletion strains, locus YKL190W, strain CNB1, stronger effect = lower value
[27] = S. cerevisiae deletion strains, locus YLR039C, strain RIC1, stronger effect = lower value
[28] = S. cerevisiae deletion strains, locus YLR058C, strain SHM2 (second series), stronger effect = lower value
[29] = S. cerevisiae deletion strains, locus YLR085C, strain ARP6, stronger effect = lower value
[30] = S. cerevisiae deletion strains, locus YLR262C, strain YPT6, stronger effect = lower value
[31] = S. cerevisiae deletion strains, locus YML094W, strain GIM5, stronger effect = lower value
[32] = S. cerevisiae deletion strains, locus YMR219W, strain ESC1, stronger effect = lower value
[33] = S. cerevisiae deletion strains, locus YMR263W, strain SAP30, stronger effect = lower value
[34] = S. cerevisiae deletion strains, locus YNL298W, strain CLA4 (second series), stronger effect = lower value
[35] = S. cerevisiae deletion strains, locus YNR030W, strain Alg12, stronger effect = lower value
[36] = S. cerevisiae deletion strains, locus YPR135W, strain CTF4, stronger effect = lower value
[37] = S. cerevisiae strains, strain wild type, stronger effect = lower value

Measured: normalized growth

COC1(C2=NCCN2)COc2ccccc2O1 (stereo not drawn)
inactive: [1] 1 | [2] 1.01 | [3] 1.01 | [4] 1.02 | [5] 0.995 | [6] 1 | [7] 1.01 | [8] 0.998 | S. cerevisiae deletion strains, locus YNL128W, strain TEP1, stronger effect = lower value 0.995 | [9] 1.03 | [10] 1 | [11] 1.01 | [12] 1.01 | [13] 1.02 | [14] 0.996 | [15] 1.01

Nn1nnc2ccccc21
inactive: [1] 1.01 | [2] 1.02 | [3] 1.01 | [5] 1 | [6] 1.01 | [16] 1.01 | [10] 0.991 | [11] 1.01 | [12] 0.998 | [17] 1.02 | [13] 0.998 | [14] 1.02

N#CCCNc1cc(C(F)(F)F)cc(C(F)(F)F)c1
inactive: [1] 0.98 | [18] 0.985 | [19] 0.96 | [20] 0.986 | [21] 0.99 | [4] 0.96 | [22] 0.975 | [16] 0.947 | S. cerevisiae deletion strains, locus YGR229C, strain SMI1, stronger effect = lower value 0.981 | [23] 0.867 | [24] 0.989 | S. cerevisiae deletion strains, locus YJL187C, strain SWE1, stronger effect = lower value 0.986 | [25] 0.97 | [26] 0.981 | [27] 0.848 | [28] 1.01 | [29] 0.837 | [30] 0.844 | [31] 0.918 | [32] 0.987 | [33] 0.991 | [8] 0.903 | [9] 0.96 | [34] 0.954 | [17] 0.957 | [35] 0.902 | [14] 0.893 | [15] 0.947 | [36] 0.801 | [37] 0.991
active: [7] 0.883

FC(F)(F)c1cc(NC2=NCCN=C(Nc3cc(C(F)(F)F)cc(C(F)(F)F)c3)SS2)cc(C(F)(F)F)c1
inactive: [1] 1.01 | [18] 1.01 | [19] 0.997 | [20] 0.993 | [21] 0.999 | [4] 1.04 | [22] 1 | [16] 1 | [23] 0.952 | [24] 0.997 | [25] 0.993 | [7] 0.989 | [26] 1.01 | [27] 0.977 | [28] 1.01 | [29] 0.978 | [30] 0.979 | [31] 0.975 | [32] 1 | [33] 1.02 | [8] 0.916 | [9] 1.02 | [34] 1.01 | [17] 1 | [35] 0.988 | [14] 1.05 | [15] 0.99 | [36] 0.95 | [37] 1.01

Reference: PubChem BioAssay AID1159580 (chemical genetic matrix, 2015)
